According to PubChem BioAssay AID2685 (National Center for Advancing Translational Sciences (NCATS), 2010):
The campaign covered roughly 320,000 compounds. About 2,100 (0.66%) were called active. Inconclusive results (about 53%) are left out. The call rests on the fitted dose curve; in most records, active means well fitted inhibition curve with a large enough effect in the signal ratio, with a control signal flat (not every such curve was filed as active); inconclusive means small, poorly fitted or top-dose-only effect, or effect the other way, or a change in a side signal; inactive means flat fitted curve, though single readings scatter; the % refers to the signal ratio. Only a selection was taken, and actives are over-represented in it overall.

Experiment: qHTS Assay for Lipid Storage Modulators in Drosophila S3 Cells;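 on cell number change: cells counted by Cell Tracker Red CMTPX staining in the red channel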
Details: BODIPY lipid droplet fluorescence, 18-24 h, cells fed with added oleic acid; cell number change: measured here: cell count max response; series mostly up to 46.1 µM
Method in brief: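 Drosophila S3 cells got compounds at several concentrations plus oleic acid (400 uM solution). Laser-scanning cytometry with 488 nm excitation read lipid droplets at 500-530 nm and cells at 575-640 nm. Percent activity was relative to 20 uM Triacsin C.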
Potency means the concentration at half of the fitted maximal effect.

SMILES | Potency | cell number change [%]
O=C(CCN1C(=O)/C(=C\c2ccc(F)cc2)SC1=S)Nc1ccccc1 | inactive | 
CCOc1ccc(NC(=O)CSc2nc3ccccc3nc2N2CCOCC2)cc1 | 20.6 µM (active) | -28
COc1ccc(S(=O)(=O)NC2CC(=O)N(c3ccc(C)c(C)c3)C2)cc1C (centres undefined) | inactive | 
COc1ccc(Cl)cc1NC(=O)COC(=O)CNC(=O)c1ccc([N+](=O)[O-])c(C)c1 | inactive | 7.48
COc1ccc(CC(=O)Nc2cccc(S(=O)(=O)N3CCOCC3)c2)cc1OC | 23.1 µM (active) | -21.4
N/C(=N\S(=O)(=O)c1cccs1)c1ccccc1 | inactive | 3.91
O=C1NC2c3ccccc3CC2O1 (centres undefined) | inactive | 17.5
CC1(C)CC2(C)Nc3ccccc3N2C(=S)N1 (centres undefined) | inactive | -13.1
CC(C)c1onc(C(=O)N2CCOCC2)c1[N+](=O)[O-] | inactive | -0.564
CCC(c1nnnn1Cc1ccco1)N1CCC(C(N)=O)CC1 (centres undefined) | 5.8 µM (active) | -7.68
CCOC(=O)NC(O)C(=O)c1ccc(F)cc1 (centres undefined) | inactive | 
Cc1cccc(C2c3[nH]c4ccccc4c3CCN2Cc2cccn2-c2ncccn2)c1 (centres undefined) | inactive | -27.2
O=C(NC(NC(=S)Nc1ccc(Cl)cc1Cl)C(Cl)(Cl)Cl)c1cccc([N+](=O)[O-])c1 (centres undefined) | inactive | 12.3
NC(=O)C1=C[C@@H](C2CCCCC2)C[C@@H](OCCCCO)O1 | inactive | 1.59
Nc1nnc(SCC(=O)Nc2ccc(S(=O)(=O)N3CCOCC3)cc2)s1 | inactive | 
Nc1nnc(SCc2ccccc2F)s1 | inactive | 16.1
COc1ccc(NC(=O)C2=CC(c3ccco3)=NS(=O)(=O)N2C)cc1 | inactive | 15
CCOC(=O)c1[nH]c2cc(OC)c(OC)cc2c1NC(=O)c1nonc1C | inactive | -8.79
O=C(NCCNC(=O)c1ccccc1Br)c1ccccc1Br | inactive | 13.7
Cc1onc(-c2ccccc2)c1C(N)=O | inactive | 
Cc1[nH]c2ccccc2c1C(=O)C(=O)N1CCN(c2ccccc2)CC1 | inactive | 8.19
Cc1cccc(N(Cc2cc(=O)[nH]c3ccccc23)C(=O)CCl)c1 | 20.6 µM (active) | -1.53
O=C(CN1C(=O)S/C(=C\c2ccccc2F)C1=O)NC1C=CS(=O)(=O)C1 (centres undefined) | inactive | -3.44
O=C(Nc1cccc(NC(=O)c2cccc(F)c2)n1)c1cccc(F)c1 | 6.51 µM (active) | 
C(=NC12CN3CN(CN(C3)C1)C2)c1ccc2c(c1)OCO2 | 25.9 µM (active) | -2.59

SMILES | Potency | cell number change [%]
O=C(Nc1nc2c(F)cc(F)cc2s1)C1CCN(C(=O)c2ccc(F)cc2)CC1 | inactive | 13.4
CCN1C(=O)[C@H]2[C@@H](c3ccc(C)cc3)N3C(=O)N(c4ccc(C(F)(F)F)cc4)C(=O)[C@@]3(CC)[C@H]2C1=O | inactive | -7.19
COc1ccc(CC(=O)NC2CC2)cc1OC | inactive | 20.4
COc1cc(C(C[N+](=O)[O-])c2c(C)cc3ccccn23)ccc1O (centres undefined) | 0.651 µM (active) | 15.3
COC(=O)[C@H](CC(C)C)NC(=O)NC1CCCCC1C (some centres undefined) | 25.9 µM (active) | -4.34
CCN=C1S/C(=C\c2cc(Br)c(O)c(OC)c2)C(=O)N1CC | inactive | -10.5
Nc1cc(C(=O)O)c(Oc2ccc(Cl)cc2Cl)cc1C(=O)O | inactive | -11.5
Cc1cccc(NC(=O)CSc2nc3ccccc3o2)c1 | inactive | 
CCOc1ccc(CN2CCC(Cc3ccccc3)CC2)cc1 | inactive | 27.4
Cc1ccc(C)c(S(=O)(=O)NCc2ccc(C(=O)N3CC(C)OC(C)C3)cc2)c1 (centres undefined) | inactive | -9.56
Cc1cc2c(cc1S(=O)(=O)N(C)c1ccccc1)NC(=O)CO2 | inactive | -11.6
O=C(COc1ccc(/C=N/NC(=O)c2ccccc2Br)cc1)Nc1ccccc1 | 18.4 µM (active) | -20.5
O=C(Nc1nc2ccccc2s1)c1ccc([N+](=O)[O-])o1 | inactive | 24.1
CC(=C/c1ccccc1)/C=N/NC(=O)c1ccccn1 | inactive | 10.8
Cc1ccc(C(O)P(=O)(OC2CCCCC2)OC2CCCCC2)cc1 (centres undefined) | inactive | 22.2
CCN(CC)CCNC(=S)Nc1ccc(Cl)cc1 | inactive | 1.74
O=C(CCC(=O)c1ccccc1)NCCc1c[nH]c2ccccc12 | inactive | -0.682
CCN(CC)CCNC(=O)c1cn(CC)c2cc(N3CCN(C(=O)c4ccco4)CC3)c(F)cc2c1=O | inactive | 3.39
CCCCC(Sc1nc(N)c(NC(=O)c2ccco2)c(=O)[nH]1)C(=O)O (centres undefined) | inactive | -24.3
Cc1occc1C(=O)N/N=C/c1sc(N2CCOCC2)nc1-c1ccccc1 | inactive | -21.3
CS(=O)(=O)c1cccc(C(=O)Nc2cccc(-c3nc4ccccc4[nH]3)c2)c1 | 7.31 µM (active) | -15
CCOC(=O)CSc1nc2c(c(=O)n1-c1ccc(OC)cc1)SCC2 | inactive | 
COc1cccc(/C=C/C(=O)N2CCN(c3ccccn3)CC2)c1 | inactive | -5.2
COC(=O)c1ccc(NC(=O)CCc2nnc3ccc(N4CCC5(CC4)OCCO5)nn23)cc1 | inactive | -17.4
CCOC(=S)SCC(=O)Nc1nc(-c2ccccc2)cs1 | 23.1 µM (active) | -22.6

SMILES | Potency | cell number change [%]
CCCn1c(=N)n(CC(=O)OCC)c2ccccc21 | inactive | 13.2
CCc1ccc(NC2=CC(=O)CC(C)(C)C2)cc1 | 16.4 µM (active) | -10.8
O=C(NCC1CCCCC1)c1ccccc1[N+](=O)[O-] | inactive | 5.77
Cc1ccc(S(=O)(=O)NC2=NCCCCC2)cc1 | inactive | -2.65
CCN(CC(=O)Nc1ccccc1C(F)(F)F)C(=O)CSCc1ccc(C)cc1 | inactive | 3.04
Cc1ccc(C)c2[nH]c(=O)c(CCNC(=O)c3ccc(S(=O)(=O)N4CCCC4)cc3)cc12 | 13 µM (active) | -19
COc1ccc(N2C(=O)C(CC(=O)Nc3ccccc3)N(CCc3ccc(OC)c(OC)c3)C2=O)cc1 (centres undefined) | inactive | 0.202
Cc1ccc(CN2CCN(CC(C)C)C(CCO)C2)s1 (centres undefined) | inactive | 20.3
Cc1ccc(C2=NNC(C(O)C(O)C(O)C(O)CO)S2)cc1 (centres undefined) | 23.1 µM (active) | -6.96
C=CCOc1cccc(C2C(C(=O)c3ccco3)=C(O)C(=O)N2Cc2cccnc2)c1 (centres undefined) | inactive | 4.96
Cc1ccc(-c2cc([C@H]3[C@H]4C=CC[C@@H](C)[C@@H]4C(=O)N3Cc3ccccc3)ccc2F)cc1 | inactive | -1.15
Cc1oc(/N=C/c2ccccc2)c(C#N)c1C | inactive | 0.993
O=C(Nc1cccc2ccccc12)N1CCN(c2ncccn2)CC1 | inactive | 15
O=C(Nc1nnc(Cc2ccc(F)cc2)s1)Nc1ccccc1F | inactive | -6.61
COC(=O)CNC(=O)CSc1nc(N)cc(=O)[nH]1 | inactive | -9.53
CC(C)OC(=O)n1c(=S)oc2ccccc21 | inactive | -3.93
Cn1c(OCc2ccc3c(c2)OCO3)nc2c1c(=O)n(Cc1ccc(Cl)c(Cl)c1)c(=O)n2C | inactive | 10.2
Cc1cc(C(=O)NC2CCCc3c2cnn3-c2cccc(C)c2C)n(C)n1 (centres undefined) | 0.92 µM (active) | 5.94
CCNS(=O)(=O)c1ccc(C(=O)OCc2cc(=O)oc3cc(OC)ccc23)cc1 | inactive | 12.6
COC(=O)c1ccccc1NC(=O)c1nc(S(=O)(=O)Cc2ccccc2)ncc1Cl | inactive | -21.2
CC(C)(C)Cc1nnc(NS(=O)(=O)c2ccccc2)s1 | inactive | -0.602
Cc1cccc(-n2c(SCc3cc(=O)n4ccsc4n3)nc3ccccc32)c1 | 14.6 µM (active) | -9.74
COC(=O)[C@@H](NC(=O)NCc1ccccc1F)C(C)C | 25.9 µM (active) | -6.12
O=C(COC(=O)Cn1cnc2ccccc21)NCCc1ccc(Cl)cc1 | 8.2 µM (active) | 22.6
CCOc1ccccc1OCC(=O)NN1Cc2ccccc2C1=N | inactive | 

SMILES | Potency | cell number change [%]
CCN(Cc1ccccc1)c1ccc(/C=N/NC(=S)NC(C)C)cc1 | inactive | -13
CCCN(CCC)S(=O)(=O)c1nc2nc(C)cc(C)n2n1 | inactive | 8.75
CC(C)Oc1ccc(/C=C/C(=O)NCC2COc3ccccc3O2)cc1 (centres undefined) | inactive | -3.08
Cc1nn(Cc2ccccc2)c(C)c1NC(=O)CCCn1nc([N+](=O)[O-])c(Cl)c1C | inactive | -5.3
O=C(CCC(=O)N(CC(=O)NC1CCCC1)Cc1ccccc1)Nc1nccs1 | 3.66 µM (active) | 6.76
O=C(O)COCc1nc2ccccc2[nH]1 | inactive | 0.419
COc1ccc(CCNC(=O)COc2nncc3ccccc23)cc1 | inactive | -8.53
CC(C)(C)c1ccc(C(=O)N/N=C2\C3CN4CCN(C3)CC2(c2ccccc2)C4)cc1 | inactive | 8.22
COc1ccc(NC(=O)NCCCCc2ccccc2)cc1 | inactive | -11.6
C=CCOc1ccccc1CNc1ccc2c(c1)OCCO2 | inactive | -4.69
O=C(NCc1ccncc1)c1ccc(Cl)c(S(=O)(=O)N2CCOCC2)c1 | inactive | 18.6
O=C1/C(=C\c2ccsc2)N2CCC1CC2 | inactive | 5.98
COC(=O)CNC(c1ccccc1)c1cc(Br)ccc1NC(C)=O (centres undefined) | inactive | 6.76
COc1ccc(CCNS(=O)(=O)c2ccc([N+](=O)[O-])cc2)cc1OC | inactive | 0.785
CC(=O)c1ccc(NC(=O)CSc2nnc(C3CC3)n2C)cc1 | 1.84 µM (active) | 24.2
CCN(Cc1ccccc1)S(=O)(=O)c1ccc(C(=O)N(CCCN(C)C)c2nc3cc(OC)ccc3s2)cc1 | inactive | 7.95
CC(C#N)Sc1nnc(-c2ccccc2F)n1C1CC1 (centres undefined) | inactive | 7.26
CN(Cc1c(C(=O)N/N=C/c2ccc(O)cc2)nnn1-c1nonc1N)c1ccccc1 | inactive | -9.24
O=C(CCc1nnc2n(CCc3ccccc3)c(=O)c3ccccc3n12)NCCCN1CCCCC1 | inactive | -8.94
Cc1cc(NC(=O)CCN2C(=O)/C(=C\c3ccccc3)SC2=S)no1 | inactive | -8.06
CCCn1nc(C(=O)N2CCc3ccccc3C2)c2ccccc2c1=O | inactive | -8.58
CCOC(=O)C1=C(COC(=O)/C=C/c2cc(OC)c(OC)c(OC)c2)NC(=O)NC1C (centres undefined) | 18.4 µM (active) | 4.86
O=c1[nH]c(CN2CCN(c3ccc(F)cc3)CC2)nc2ccccc12 | inactive | -21.1
C=CCN1C(=O)C2(OCCCO2)c2ccccc21 | inactive | 7.72
